Data on 9 molecules can be found in PubChem BioAssay (Tox21).

Unmarked numbers belong to inactive results. Inconclusive results are not listed. The source made the active and inactive calls. Unless noted, calls come from the whole dose curve.

Experiment [1] can be described thus: Nuclear factor erythroid 2-related factor 2/antioxidant responsive element (Nrf2/ARE) small molecule agonists: qHTS cell viability counter screen in human keratinocytes (AID 1919968; active = well fitted curve in the direction sought with a large enough effect in the repeat runs; an effect the other way counts as inactive or inconclusive; note: nearly all actives have a fitted effect of over 55% in size). In outline:
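Measured as CellTiter-Fluor fluorescence, this readout tracks cytotoxicity in the same wells as the ARE-luciferase screen. HaCaT reporter cells (1,500/well) received compounds after a 5 h pre-incubation and were exposed for 23 h.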
Background: qHTS replaces the single test concentration by a dilution series.

Experiment [2] can be described thus: Nuclear factor erythroid 2-related factor 2/antioxidant responsive element (Nrf2/ARE) small molecule agonists: luciferase reporter gene qHTS assay in human keratinocytes (AID 1919969). Note: nearly all actives have a fitted effect of over 35% in size. Note: potency is the fitted concentration of half-maximal effect. In general terms: In a reporter assay the amount or activity of a reporter protein is the signal.
Experiment [3] addresses Gonadotropin-releasing hormone receptor (Homo sapiens) (UniProt P30968). The experiment is described as follows: Human gonadotropin-releasing hormone receptor (GnRHR) small molecule agonists, calcium flux assay in GnRHR-HEK293 cells (AID 1920063). Note: nearly all actives have a fitted effect of over 35% in size. An outline of the steps:
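Fluorescence kinetics (480 nm excitation, 540 nm emission; 3 min, 1 s steps) report calcium mobilisation in human GnRHR-HEK293 cells in agonist mode. Dye incubation: 1 h, 37 C.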

Experiment [4] concerns the target KiSS-1 receptor (Homo sapiens) (UniProt Q969F8). The experiment is described as follows: Human kisspeptin (KISS1R) small molecule agonists, calcium flux assay in KISS1R-HEK293 cells (AID 1920064; active = well fitted curve in the direction sought with a large enough effect in the repeat runs; an effect the other way counts as inactive or inconclusive). In outline:
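Measures KISS1R agonism through calcium-sensitive dye fluorescence in stably transfected HEK293 cells, read for 3 min after pin-tool compound delivery; 15-point titrations in triplicate.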

A short description of experiment [5]: G protein-coupled receptor (GPCR) small molecule agonists, calcium flux assay: HEK293 wild type cell line counter screen (AID 1920065). In outline: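 Readout: fluorescence at 480 nm excitation/540 nm emission, sampled at 1 s intervals for 3 min. Cells had been cultured 18 h, then dye-loaded 1 h at 37 C before compound or ATP addition.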
A short description of experiment [6]: p53 small molecule agonists, cell-based qHTS assay with human liver microsomes (AID 1963577). In outline: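 p53RE-bla reporter cells were pre-incubated 5 h at 37 C, then treated with compounds plus human liver microsomes (0.5 mg/mL final) and NADPH (0.5 mg/mL final) for 16 h at 37 C. Beta-lactamase activity was read by LiveBLAzer fluorescence after 2 h at room temperature.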

A short description of experiment [7]: p53 small molecule agonists, cell-based qHTS assay with rat liver microsomes (AID 1963578). In outline: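 p53RE-bla cells were exposed to compounds together with rat liver microsomes (0.5 mg/mL final) and NADPH (0.5 mg/mL final) for 16 h at 37 C, then read by LiveBLAzer beta-lactamase fluorescence after 2 h at room temperature.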
A short description of experiment [8]: p53 small molecule agonists, cell-based qHTS assay with human liver microsomes: qHTS cell viability counter screen (AID 1963579). Note: nearly all actives have a fitted effect of over 45% in size. In outline: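 p53RE-bla cells (4,000/well) were pre-incubated 5 h at 37 C, then given compounds in DMSO plus human liver microsomes (0.5 mg/mL final) and NADPH (0.5 mg/mL final) for 16 h at 37 C. Viability was read by CellTiter-Glo luminescence.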

The nature of experiment [9]: p53 small molecule agonists, cell-based qHTS assay with rat liver microsomes: qHTS cell viability counter screen (AID 1963580). Note: nearly all actives have a fitted effect of over 45% in size. In outline:
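HCT-116 p53RE-bla, 4,000 cells/well, 5 h pre-incubation; cpd + rat liver microsomes 0.5 mg/mL + NADPH 0.5 mg/mL (final); 16 h, 37 C; CellTiter-Glo, 30 min RT; luminescence.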

The nature of experiment [10]: p53 small molecule agonists, cell-based qHTS assay: qHTS cell viability counter screen (AID 1963581). Note: nearly all actives have a fitted effect of over 45% in size. In outline:
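In the same plates used for the p53 bla reporter, HCT-116 cells given compounds for 16 h at 37 C received CellTiter-Glo; luminescence was recorded 30 min later at room temperature.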

Experiment [11] can be described thus: p53 small molecule agonists, cell-based qHTS assay (AID 1963582; active = well fitted activation curve with a large enough effect in the signal ratio in the repeat runs, not every such curve was filed as active; the % refers to the signal ratio). An outline of the steps:
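Compounds are pin-transferred in DMSO onto p53RE-bla cells and incubated 16 h at 37 C. The B/G FRET beta-lactamase substrate is then applied for 2 h at RT and fluorescence recorded.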

Experiment [12] concerns the target 5-hydroxytryptamine receptor 2A (Homo sapiens) (UniProt P28223). The experiment is described as follows: 5-hydroxytryptamine receptor 2A (HTR2A) small molecule antagonists, cell-based qHTS assay (AID 1963586). Note: nearly all actives have a fitted effect of over 45% in size. In outline: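 Antagonist-mode intracellular calcium assay: DOI (4 nM) added after 5 min compound pre-incubation at room temperature to dye-loaded HTR2A-CHO cells. Fluorescence followed for 3 min, sampled every second.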

Experiment [13] shares this target. The experiment is described as follows: 5-hydroxytryptamine receptor 2A (HTR2A) small molecule agonists, cell-based qHTS assay (AID 1963587). Note: nearly all actives have a fitted effect of over 30% in size. In outline: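 Kinetic calcium-flux fluorescence (2 min, 1 sec intervals) after compound addition in agonist mode. HTR2A-CHO cells were cultured 18 h, then dye-loaded 1 h at 37 C.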
In experiment [14] the target is Muscarinic acetylcholine receptor M1 (Homo sapiens) (UniProt P11229). The experiment can be described thus: Cholinergic receptor muscarinic 1 (CHRM1) small molecule antagonists, cell-based qHTS assay (AID 1963588). Note: nearly all actives have a fitted effect of over 40% in size. An outline of the steps:
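CHRM1-CHO calcium-flux assay, antagonist mode. Cells were seeded 18 h, dye-loaded 1 h at 37 C and given compound for 5 min at RT, then acetylcholine was added at 50nM. FDSS fluorescence was read 3 min; 15 concentrations, three runs.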

Experiment [15] has the same target. The experiment can be described thus: Cholinergic receptor muscarinic 1 (CHRM1) small molecule agonists, cell-based qHTS assay (AID 1963589). Note: nearly all actives have a fitted effect of over 35% in size. In outline: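 Each compound was tested at 15 concentrations across three independent runs on dye-loaded CHO cells stably expressing human CHRM1, reading intracellular calcium fluorescence kinetically at 1 sec intervals.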

Experiment [16] in a line: cAMP Responsive Elements (CRE) small molecule agonists, cell-based qHTS assay (AID 1963590). An outline of the steps: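 Cell line: CRE-bla HEK 293T; medium DMEM/10% dialyzed FBS/0.1 mM NEAA/1 mM pyruvate/25 mM HEPES; 3 h compound exposure; beta-lactamase FRET readout after 2 h substrate loading at RT.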
Experiment [17] is described as follows: cAMP Responsive Elements (CRE) small molecule antagonists, cell-based qHTS assay (AID 1963591; active = well fitted inhibition curve with a large enough effect in the signal ratio in the repeat runs, not every such curve was filed as active; the % refers to the signal ratio). An outline of the steps:
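Inhibition of NKH477-driven (0.25 uM final) CRE-beta-lactamase signal in HEK293T cells, 3 h compound exposure at 37 °C, detected by FRET substrate fluorescence.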

Experiment [18] concerns the target Beta-2 adrenergic receptor (Homo sapiens) (UniProt P07550). The experiment can be described thus: Adrenergic beta2 receptor (ADRB2) small molecule antagonists, cell-based qHTS assay (AID 1963592). Note: series mostly up to about 92 µM; nearly all actives have a fitted effect of over 50% in size. An outline of the steps:
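Cells (CHO, stable ADRB2 overexpression) incubated 18-20hr at 37C; compounds added from DMSO; agonist mix (1nM isoproterenol, 100uM IBMX, 25uM Ro-20-1724) added; 0.5hr RT; d2-cAMP and anti-cAMP-cryptate added; 1hr RT; 665/615 nm read.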

For experiment [19] the target is unchanged. The experiment is described as follows: Adrenergic beta2 receptor (ADRB2) small molecule agonists, cell-based qHTS assay (AID 1963593).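 Note: CHO cells stably overexpressing human ADRB2.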 An outline of the steps: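 CHO cells stably over-expressing ADRB2 were plated overnight at 37C, then dosed with compounds plus a stimulation mix containing 100uM IBMX and 25uM Ro-20-1724 for 0.5hr at room temperature. cAMP was measured by HTRF competition, 1hr.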

The target of experiment [20] is D(2) dopamine receptor (Homo sapiens) (UniProt P14416). The experiment is described as follows: Dopamine D2 receptor (DRD2) small molecule agonists, cell-based qHTS assay (AID 1963594). Note: nearly all actives have a fitted effect of over 35% in size. An outline of the steps:
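cAMP accumulation in DRD2-HEK293 cells measured by HTRF after 1 h detection; compounds added 10 min before NKH477 (200nM […]) forskolin-analogue stimulation, 30 min at room temperature, with Ro20-1724 present at 0.1 mM final.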

Sequence of 5-hydroxytryptamine receptor 2A (Homo sapiens) (P28223 whole entry, looked up): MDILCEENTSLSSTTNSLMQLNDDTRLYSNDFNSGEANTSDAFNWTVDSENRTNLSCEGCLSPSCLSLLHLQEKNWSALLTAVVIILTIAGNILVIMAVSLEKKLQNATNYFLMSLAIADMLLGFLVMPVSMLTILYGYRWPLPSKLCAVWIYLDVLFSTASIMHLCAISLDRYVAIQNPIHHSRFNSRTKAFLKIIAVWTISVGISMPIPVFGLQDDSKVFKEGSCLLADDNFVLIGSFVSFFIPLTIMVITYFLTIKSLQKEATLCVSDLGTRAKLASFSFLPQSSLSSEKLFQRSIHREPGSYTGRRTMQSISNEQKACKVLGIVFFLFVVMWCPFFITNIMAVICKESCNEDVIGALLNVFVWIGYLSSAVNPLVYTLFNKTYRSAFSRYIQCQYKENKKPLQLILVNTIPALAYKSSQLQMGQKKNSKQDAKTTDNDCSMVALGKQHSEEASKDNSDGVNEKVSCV
Sequence of Gonadotropin-releasing hormone receptor (Homo sapiens) (P30968 whole entry, looked up): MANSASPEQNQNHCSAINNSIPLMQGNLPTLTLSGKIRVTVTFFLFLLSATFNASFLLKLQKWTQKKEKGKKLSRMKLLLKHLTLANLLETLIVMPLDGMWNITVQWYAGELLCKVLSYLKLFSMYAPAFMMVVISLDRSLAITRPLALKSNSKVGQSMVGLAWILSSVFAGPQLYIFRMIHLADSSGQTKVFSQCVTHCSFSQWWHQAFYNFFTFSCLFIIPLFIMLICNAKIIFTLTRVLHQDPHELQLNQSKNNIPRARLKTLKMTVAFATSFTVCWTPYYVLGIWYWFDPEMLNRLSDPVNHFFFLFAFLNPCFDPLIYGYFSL
Sequence of KiSS-1 receptor (Homo sapiens) (Q969F8 whole entry, looked up): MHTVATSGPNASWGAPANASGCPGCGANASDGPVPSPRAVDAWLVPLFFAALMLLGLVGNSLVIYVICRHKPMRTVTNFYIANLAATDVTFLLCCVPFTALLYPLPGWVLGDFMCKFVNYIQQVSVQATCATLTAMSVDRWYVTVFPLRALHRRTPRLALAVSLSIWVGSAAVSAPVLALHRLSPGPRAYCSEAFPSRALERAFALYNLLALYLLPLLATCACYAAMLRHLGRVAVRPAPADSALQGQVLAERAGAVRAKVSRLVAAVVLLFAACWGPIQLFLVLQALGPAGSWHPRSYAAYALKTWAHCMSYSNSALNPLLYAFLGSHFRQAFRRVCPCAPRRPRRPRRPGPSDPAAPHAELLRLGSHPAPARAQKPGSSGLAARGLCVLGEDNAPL
Sequence of D(2) dopamine receptor (Homo sapiens) (P14416 whole entry, looked up): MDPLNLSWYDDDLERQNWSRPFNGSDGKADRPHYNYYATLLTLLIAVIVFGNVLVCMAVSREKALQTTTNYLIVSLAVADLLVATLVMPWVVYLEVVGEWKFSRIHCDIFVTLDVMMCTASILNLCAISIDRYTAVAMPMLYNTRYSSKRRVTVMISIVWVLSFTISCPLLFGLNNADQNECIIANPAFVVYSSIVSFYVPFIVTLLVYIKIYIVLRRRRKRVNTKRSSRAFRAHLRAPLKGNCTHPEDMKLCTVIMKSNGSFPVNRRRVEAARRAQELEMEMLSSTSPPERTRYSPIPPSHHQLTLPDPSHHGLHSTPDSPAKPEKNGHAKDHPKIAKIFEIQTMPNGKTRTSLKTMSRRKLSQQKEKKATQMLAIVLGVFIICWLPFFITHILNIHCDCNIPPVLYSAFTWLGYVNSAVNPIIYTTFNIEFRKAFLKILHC
Sequence of Beta-2 adrenergic receptor (Homo sapiens) (P07550 whole entry, looked up): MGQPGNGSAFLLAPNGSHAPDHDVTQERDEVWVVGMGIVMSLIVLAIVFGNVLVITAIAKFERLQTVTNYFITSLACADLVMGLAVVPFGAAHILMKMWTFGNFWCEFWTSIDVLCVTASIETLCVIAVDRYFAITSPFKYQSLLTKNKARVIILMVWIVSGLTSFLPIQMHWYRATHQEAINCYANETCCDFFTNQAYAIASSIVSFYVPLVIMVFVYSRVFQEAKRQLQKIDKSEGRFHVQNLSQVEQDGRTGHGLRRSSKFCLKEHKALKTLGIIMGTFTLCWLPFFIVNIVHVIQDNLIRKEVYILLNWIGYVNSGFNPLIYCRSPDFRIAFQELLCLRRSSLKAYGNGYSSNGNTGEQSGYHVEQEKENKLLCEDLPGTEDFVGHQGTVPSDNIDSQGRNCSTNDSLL
Sequence of Muscarinic acetylcholine receptor M1 (Homo sapiens) (P11229 whole entry, looked up): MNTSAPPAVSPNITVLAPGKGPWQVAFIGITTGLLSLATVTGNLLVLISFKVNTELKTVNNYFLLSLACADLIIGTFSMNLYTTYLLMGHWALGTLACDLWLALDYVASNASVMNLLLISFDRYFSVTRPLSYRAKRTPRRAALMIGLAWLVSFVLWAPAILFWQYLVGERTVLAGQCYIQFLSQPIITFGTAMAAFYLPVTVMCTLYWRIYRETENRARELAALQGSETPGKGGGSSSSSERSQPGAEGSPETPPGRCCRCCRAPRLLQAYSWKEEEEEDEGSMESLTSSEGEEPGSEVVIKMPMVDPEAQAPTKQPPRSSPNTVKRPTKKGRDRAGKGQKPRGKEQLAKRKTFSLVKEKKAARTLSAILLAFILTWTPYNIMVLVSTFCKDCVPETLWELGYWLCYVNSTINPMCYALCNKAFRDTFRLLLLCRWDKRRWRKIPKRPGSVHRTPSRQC

In the case of `CC(C)OC(C)C`, the Potency entry in [1], in experiment [2], in experiment [3], in experiment [4], in [5] and in experiment [6] was “inactive” each time. Also, the Potency entry in [7], in [8], in experiment [9], in experiment [10], in [11] and in [12] was “inactive” throughout. Further, the Potency result in experiment [13], in experiment [14], in experiment [15], in [16], in experiment [17] and in [18] was “inactive” throughout. In addition, the Potency result in experiment [19] and in experiment [20] was “inactive” each time.

Consider `CCCCOC(=O)C(=O)OCCCC`, for which the Potency result in experiment [1], in experiment [2], in experiment [3], in [4], in experiment [5] and in experiment [6] was “inactive” each time. In addition, the Potency result in [7], in [8], in experiment [9], in experiment [10], in [11] and in [12] was “inactive” in each case. In addition, the Potency entry in [13], in experiment [14], in [15], in experiment [16], in experiment [17] and in experiment [18] was “inactive” each time. The Potency result in [19] and in experiment [20] was “inactive” throughout.

Turning to `O=C(O)CSCC(=O)NC1CCSC1=O` (stereo not given), the Potency entry in [1], in experiment [2], in experiment [3], in [4], in experiment [5] and in experiment [6] was “inactive” each time. Besides, the Potency result in experiment [7], in experiment [8], in [9], in experiment [10], in experiment [11] and in experiment [12] was “inactive” in each case. For the same molecule, the Potency result in [13], in experiment [14], in experiment [15], in experiment [16], in [17] and in experiment [18] was “inactive” in each case. In addition, the Potency entry in [19] and in experiment [20] was “inactive” throughout.

On to `CCCCCCCCCCCCCCCC`, for which the Potency result in experiment [1], in [2], in [3], in experiment [4], in experiment [5] and in experiment [6] was “inactive” each time. Moreover, the Potency result in experiment [7], in [8], in experiment [9], in [10], in experiment [11] and in experiment [12] was “inactive” throughout. The Potency entry in [13], in experiment [14], in [15], in experiment [16], in experiment [17] and in [18] was “inactive” each time. The Potency result in [19] and in [20] was “inactive” throughout.

On to `O=C(O)C(=O)Nc1cccc(-c2nn[nH]n2)c1`, for which the Potency entry in experiment [1], in [2], in experiment [3], in experiment [4], in experiment [5] and in [6] was “inactive” throughout. Further, the Potency entry in experiment [7], in experiment [8], in experiment [9], in experiment [10], in experiment [11] and in experiment [12] was “inactive” each time. In addition, the Potency entry in experiment [13], in [14], in experiment [15], in experiment [16], in [17] and in [18] was “inactive” each time. In addition, the Potency result in experiment [19] and in experiment [20] was “inactive” in each case.

`CCCCc1ncc(/C=C(\Cc2cccs2)C(=O)O)n1Cc1ccc(C(=O)O)cc1`: the Potency entry in [1], in experiment [2], in experiment [3], in experiment [4], in [5] and in experiment [6] was “inactive” each time. Further, the Potency entry in [7], in [8], in [9], in experiment [10], in [11] and in [12] was “inactive” in each case. Also, the Potency entry in experiment [13], in experiment [14], in experiment [15], in [16], in experiment [17] and in experiment [18] was “inactive” each time. In addition, the Potency result in experiment [19] and in experiment [20] was “inactive” in each case.

Take `c1ccc2cc3c4ccccc4c4ccccc4c3cc2c1`: the Potency result in experiment [1], in experiment [3], in [4], in [5], in experiment [6] and in experiment [7] was “inactive” throughout. Also, the Potency result in experiment [8], in experiment [9], in experiment [10], in experiment [11], in experiment [12] and in [13] was “inactive” throughout. Further, the Potency entry in experiment [14], in [15], in experiment [16], in experiment [17], in experiment [18] and in [19] was “inactive” in each case. Also, the Potency result in [20] was “inactive”. Also, the Potency in experiment [2] is 24.4 µM (active).

Take `O=C1OC(=O)C2CC=CCC12` (stereo not given): the Potency entry in experiment [1], in [2], in experiment [3], in [4], in experiment [5] and in experiment [6] was “inactive” in each case. The Potency result in experiment [7], in experiment [8], in experiment [9], in [10], in [11] and in experiment [12] was “inactive” in each case. Besides, the Potency result in experiment [13], in experiment [14], in experiment [15], in experiment [16], in experiment [17] and in experiment [18] was “inactive” throughout. For the same molecule, the Potency result in experiment [19] and in experiment [20] was “inactive” each time.

Turning to `O=c1cc(CO)occ1O`, the Potency result in experiment [1], in experiment [2], in [3], in [4], in [5] and in experiment [6] was “inactive” in each case. For the same molecule, the Potency entry in [7], in experiment [8], in experiment [9], in [10], in [11] and in experiment [12] was “inactive” each time. The Potency entry in experiment [13], in [14], in experiment [15], in experiment [16], in [17] and in experiment [18] was “inactive” each time. For the same molecule, the Potency result in experiment [19] and in experiment [20] was “inactive” in each case.
